Results filed as inconclusive are left out. The source made the active and inactive calls. How the source made its calls: active means hit-call score of the fitted dose curve at least 0.9, where 1 is the maximum; inconclusive means response in the unintended direction; inactive means score below 0.9.
How the values were obtained:
[1] = Tanguay_ZF_120hpf_SNOU_legacy: (Legacy) Oregon State University Tanguay Lab 120 Hour Post-fertilization zebrafish Assay for Snout Malformation (AID 2283637)
Method in brief: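 Binary brightfield scoring of snout malformation at 120 hpf. Dechorionated 5D wild-type embryos, one per well, static exposure from 6 hpf at 28C, sealed and dark; final DMSO 0.64% (vol/vol), DMSO as baseline; 5uM trimethyltin chloride positive control.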

[2] = Tanguay_ZF_120hpf_JAW_legacy: (Legacy) Oregon State University Tanguay Lab 120 Hour Post-fertilization zebrafish Assay for Jaw Malformation (AID 2283638);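 on AC50: active means more embryos with jaw malformation than DMSO controls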
Method in brief: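 Dechorionated Tropical 5D wild-type zebrafish embryos, one per well, exposed statically from 6 hpf to 120 hpf at 28C in 0.64% DMSO. Jaw malformation was scored by brightfield microscopy as present or absent. It was not scored in dead embryos.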

[3] = Tanguay_ZF_120hpf_OTIC_legacy: (Legacy) Oregon State University Tanguay Lab 120 Hour Post-fertilization zebrafish Assay for Otic Vesicle Malformation (AID 2283639)
Method in brief: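 Binary scoring of otic vesicle defects at 120 hpf in zebrafish (Tropical 5D) held under static exposure at 28C, sealed and shaded, with final DMSO 0.64%. Embryos dying by 24 or 120 hpf excluded; fitted positively against DMSO.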

[4] = Tanguay_ZF_120hpf_BRAI_legacy: (Legacy) Oregon State University Tanguay Lab 120 Hour Post-fertilization zebrafish Assay for Brain Malformation (AID 2283641)
Method in brief: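 Tropical 5D wild-type zebrafish embryos exposed statically until 120 hpf at 28C, 0.64% DMSO final, sealed and dark. Brain malformation scored present/absent by brightfield at 120 hpf; dead embryos excluded. Trimethyltin chloride 5uM positive control.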

[5] = Tanguay_ZF_120hpf_SOMI_legacy: (Legacy) Oregon State University Tanguay Lab 120 Hour Post-fertilization zebrafish Assay for Somite Malformation (AID 2283647)
Method in brief: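 Dechorionated Tropical 5D wild-type zebrafish embryos, one per well from 6 hpf, statically exposed at 28C to 120 hpf in 0.64% DMSO; somite malformation scored present/absent by brightfield; trimethyltin 5 uM positive control; dead embryos not scored.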

[6] = Tanguay_ZF_120hpf_PFIN_legacy: (Legacy) Oregon State University Tanguay Lab 120 Hour Post-fertilization zebrafish Assay for Pectoral Fin Malformation (AID 2283648);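 further: each larva judged yes or no for fin defect by brightfield with dead larvae skipped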
Method in brief: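 Binary pectoral fin malformation call at 120 hpf by brightfield microscopy; 5D wild-type zebrafish, chorion removed at 4 hpf, one embryo per well from 6 hpf, static exposure at 28C; DMSO (0.64% final) as baseline.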

[7] = Tanguay_ZF_120hpf_CFIN_legacy: (Legacy) Oregon State University Tanguay Lab 120 Hour Post-fertilization zebrafish Assay for Caudal Fin Malformation (AID 2283649)
Method in brief: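 Dechorionated Tropical 5D wild-type embryos, one per well from 6 hpf, static exposure to 120 hpf at 28C in 0.64% DMSO. Caudal fin malformation scored by brightfield as present/absent; not scored in dead embryos.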

[8] = Tanguay_ZF_120hpf_PIG_legacy: (Legacy) Oregon State University Tanguay Lab 120 Hour Post-fertilization zebrafish Assay for Pigmentation Malformation (AID 2283650)
Method in brief: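 Brightfield scoring of pigmentation malformation at 120 hpf, recorded as binary present/absent per larva. Exposure: dechorionated 5D wild-type embryos, one per well, static from 6 hpf at 28C, final DMSO 0.64% (vol/vol). Dead embryos not scored.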

[9] = Tanguay_ZF_120hpf_CIRC_legacy: (Legacy) Oregon State University Tanguay Lab 120 Hour Post-fertilization zebrafish Assay for Circulatory Malformation (AID 2283651)
Method in brief: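 Binary circulatory malformation call at 120 hpf by brightfield imaging of zebrafish larvae; chorion removed at 4 hpf, static exposure from 6 hpf in sealed dark plates at 28C, final DMSO 0.64%; non-mortality endpoints skipped if embryo died.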

[10] = Tanguay_ZF_120hpf_SWIM_legacy: (Legacy) Oregon State University Tanguay Lab 120 Hour Post-fertilization zebrafish Assay for Swim Bladder Malformation (AID 2283654);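 further: swim bladder malformation in each larva scored yes or no under brightfield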
Method in brief: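 Tropical 5D embryos dechorionated at 4 hpf; 1 embryo/well from 6 hpf; static, sealed, dark exposure at 28C until 120 hpf; final DMSO 0.64%; 5uM trimethyltin chloride positive control; swim bladder defect recorded yes/no; dead embryos not scored.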

[11] = Tanguay_ZF_120hpf_TRUN_legacy: (Legacy) Oregon State University Tanguay Lab 120 Hour Post-fertilization zebrafish Assay for Truncated Body (AID 2283655)
Method in brief: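 Dechorionated Tropical 5D wild-type embryos placed singly from 6 hpf and statically exposed to 120 hpf at 28C, final DMSO 0.64%. Truncated body scored as present/absent by brightfield; not scored in dead embryos.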

[12] = Tanguay_ZF_120hpf_NC_legacy: (Legacy) Oregon State University Tanguay Lab 120 Hour Post-fertilization zebrafish Assay for Notochord and Tail Malformation (AID 2283656)
Method in brief: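 Binary scoring of notochord distortion by brightfield microscopy; embryos dying were not scored. Wild-type Tropical 5D embryos, chorion removed, exposed singly and statically from 6 to 120 hpf, 28C, sealed, 0.64% DMSO.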

[13] = Tanguay_ZF_120hpf_PE_legacy: (Legacy) Oregon State University Tanguay Lab 120 Hour Post-fertilization zebrafish Assay for Pericardial Edema (AID 2283640);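 on AC50: potency for increased incidence of pericardial edema versus DMSO baseline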
Method in brief: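 Tropical 5D wild-type zebrafish embryos were statically exposed until 120 hpf at 28C, with 0.64% DMSO final. Pericardial edema was scored by brightfield as present or absent; endpoints were not scored in dead embryos.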

[14] = read-out: ABC Transporter (ABCB1), ABCB1 (gene 5243); test: CLD_ABCB1_6hr: CellzDirect (CLD) Gene Expression Assay for ABC Transporter (ABCB1) at 6 hours (AID 2283659);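 further: hits raise ABCB1 transcript above the DMSO vehicle baseline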
Method in brief: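 ABCB1 transcript measured by quantitative nuclease protection assay, chemiluminescent read-out, 6 h after dosing human hepatocyte cultures (0.2% DMSO vehicle, daily redosing). Activity fitted as increase over DMSO baseline; cytotoxicity flagged by phase-contrast morphology.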

[15] = read-out: Broad substrate specificity ATP-binding cassette transporter ABCG2 (Homo sapiens) (UniProt Q9UNQ0); test: CLD_ABCG2_6hr: CellzDirect (CLD) Gene Expression Assay for ABC Transporter (ABCG2) at 6 hours (AID 2283660)
Method in brief: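 ABCG2 mRNA induction measured by qNPA chemiluminescence in human primary hepatocyte cultures, 6 h post-dose. Chemicals tested at several concentrations against a 0.2% DMSO vehicle; positive-direction fit relative to DMSO.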

[16] = read-out: xenobiotic metabolism (CYP1A1), CYP1A1 (gene 1543); test: CLD_CYP1A1_6hr: CellzDirect (CLD) Gene Expression Assay for xenobiotic metabolism (CYP1A1) at 6 hours (AID 2283661);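 on AC50: potency for transcript induction above DMSO vehicle baseline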
Method in brief: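 Read-out 6 h post-dose: qNPA chemiluminescent quantitation of transcript induction against 0.2% DMSO. Cells were cultured primary human hepatocytes from two separate donor preparations; phase-contrast morphology annotated apparent cytotoxicity.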

Measured: AC50

Chain of Broad substrate specificity ATP-binding cassette transporter ABCG2 (Homo sapiens) (Q9UNQ0 whole entry, looked up): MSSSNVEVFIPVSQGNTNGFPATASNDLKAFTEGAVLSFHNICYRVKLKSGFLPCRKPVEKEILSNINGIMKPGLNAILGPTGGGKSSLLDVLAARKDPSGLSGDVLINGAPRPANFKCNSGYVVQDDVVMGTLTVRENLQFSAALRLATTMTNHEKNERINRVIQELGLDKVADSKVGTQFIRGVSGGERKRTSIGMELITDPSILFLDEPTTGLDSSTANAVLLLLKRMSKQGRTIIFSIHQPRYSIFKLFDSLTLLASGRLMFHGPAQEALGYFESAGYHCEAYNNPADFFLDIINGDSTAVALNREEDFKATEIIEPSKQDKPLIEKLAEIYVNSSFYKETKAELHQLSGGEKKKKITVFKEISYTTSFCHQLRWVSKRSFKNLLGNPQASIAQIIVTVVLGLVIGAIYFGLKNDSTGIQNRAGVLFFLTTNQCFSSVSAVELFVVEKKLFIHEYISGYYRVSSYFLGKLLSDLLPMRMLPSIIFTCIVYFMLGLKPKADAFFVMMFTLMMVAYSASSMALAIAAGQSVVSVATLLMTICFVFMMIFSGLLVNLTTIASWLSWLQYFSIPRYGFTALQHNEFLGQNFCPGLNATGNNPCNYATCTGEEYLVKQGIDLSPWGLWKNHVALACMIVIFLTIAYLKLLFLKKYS

CCCCC(CC)COC(=O)c1ccccc1C(=O)OCC(CC)CCCC (stereo not drawn)
not listed: [13] | [14] | [15] | [16]
inactive: all other assays above

CC(C)C1(C)N=C(c2nc3ccccc3cc2C(=O)O)NC1=O (stereo not drawn)
not listed: [7] | [14] | [15] | [16]
inactive: all other assays above

Oc1ccccc1-c1ccccc1
not listed: [3] | [16]
inactive: all other assays above

CC(C)(C)c1ccc(CSc2cnn(C(C)(C)C)c(=O)c2Cl)cc1
not listed: [5] | [8] | [14] | [16]
inactive: all other assays above

CC(Oc1ccc(Cl)cc1Cl)C(=O)O (stereo not drawn)
not listed: [2] | [5] | [11] | [14] | [15] | [16]
inactive: all other assays above

COC(=O)C=C(C)OP(=O)(OC)OC
not listed: [3] | [12] | [14] | [16]
inactive: all other assays above

N#Cc1nn(-c2c(Cl)cc(C(F)(F)F)cc2Cl)c(N)c1S(=O)C(F)(F)F (stereo not drawn)
not listed: [5] | [16]
inactive: all other assays above

CCCCNC(=O)n1c(NC(=O)OC)nc2ccccc21
active: [1] 56.7 µM | [2] 59.2 µM | [8] 27.9 µM | [16] 3.66 µM
not listed: [4]
inactive: all other assays above

CC1=C(C(=O)Nc2ccccc2)SCCO1
not listed: [5] | [6] | [10] | [14] | [15] | [16]
inactive: all other assays above

COc1ccc(C(c2ccc(OC)cc2)C(Cl)(Cl)Cl)cc1
not listed: [3] | [8] | [12] | [15] | [16]
inactive: all other assays above

CCOC(=O)CC(SP(=S)(OC)OC)C(=O)OCC (stereo not drawn)
active: [1] 38.1 µM | [2] 33.7 µM | [13] 37 µM | [5] 32 µM | [6] 34 µM | [7] 36.2 µM | [10] 28.8 µM | [11] 34.2 µM | [16] 3.97 µM
inactive: [3] | [4] | [9] | [12] | [14] | [15]

C=CCC1=C(C)[C@@H](OC(=O)[C@@H]2[C@@H](C=C(C)C)C2(C)C)CC1=O
not listed: [1] | [2] | [3] | [11] | [16]
inactive: all other assays above

CS/C(C)=N/OC(=O)N(C)SN(C)C(=O)O/N=C(\C)SC
active: [12] 25 µM
not listed: [5] | [6] | [9] | [14] | [16]
inactive: all other assays above

Cc1cc(Cl)ccc1OCC(=O)O
not listed: [9] | [12]
inactive: all other assays above

From PubChem BioAssay (EPA / NIEHS)
